# Laboratory results published in the supplement of paper PMC8728848.
# The full list was thinned out, with the strongest signals kept by preference.
# Key:
# Experiment in all cases: glycan array binding signal (z-score within array); higher = stronger binding
# Settings in all cases: glycan notation: IUPAC condensed, linker removed
# [1] = test system: GlcNAc(b1-3)[GlcNAc(b1-6)]Gal(b1-4)GlcNAc
# Procedure, shortened: (§1)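 The binding signal is a Z-score computed within each array. Data were drawn from 3228 arrays in the Consortium for Functional Glycomics database, restricted to those with a known protein sequence. Scores were averaged over arrays of the same protein sequence at different concentrations or buffers, and over linkers, and negative values can be taken as non-binding.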
# GlcNAc(b1-6)GalNAc = test system: GlcNAc(b1-6)GalNAc
# Procedure, shortened: as §1
# [2] = test system: GlcNAc(b1-3)Gal(b1-4)GlcNAc
# Procedure, shortened: as §1
# Kdn(a2-3)Gal(b1-3)GlcNAc = test system: Kdn(a2-3)Gal(b1-3)GlcNAc
# Procedure, shortened: as §1
# GlcNAc(b1-4)GlcNAc = test system: GlcNAc(b1-4)GlcNAc
# Procedure, shortened: as §1
# GlcNAc(b1-3)Gal(b1-4)Glc = test system: GlcNAc(b1-3)Gal(b1-4)Glc
# Procedure, shortened: as §1
# GlcNAc(b1-3)GalNAc = test system: GlcNAc(b1-3)GalNAc
# Procedure, shortened: as §1
# [3] = test system: GlcNAc(b1-4)Gal(b1-4)GlcNAc
# Procedure, shortened: as §1
# [4] = test system: GlcNAc(b1-3)[GlcNAc(b1-6)]GalNAc
# Procedure, shortened: as §1
# [5] = test system: GlcNAc(b1-4)GlcNAc(b1-4)GlcNAc(b1-4)GlcNAc(b1-4)GlcNAc
# Procedure, shortened: as §1
substance,measurement,setting,value
"GspB (Streptococcus gordonii), Q939N5",glycan array binding signal (z-score),[1],-0.418
same,glycan array binding signal (z-score),GlcNAc(b1-6)GalNAc,-0.73
AgI/IIC123-GFP (Streptococcus mutans),glycan array binding signal (z-score),[2],-0.479
same,glycan array binding signal (z-score),Kdn(a2-3)Gal(b1-3)GlcNAc,-0.106
"SpGH101 (Streptococcus pneumoniae), Q8DR60",glycan array binding signal (z-score),GlcNAc(b1-4)GlcNAc,-0.14
Epa22,glycan array binding signal (z-score),GlcNAc(b1-3)Gal(b1-4)Glc,-0.695
same,glycan array binding signal (z-score),GlcNAc(b1-3)GalNAc,-0.435
LcI (Legionella pneumophila),glycan array binding signal (z-score),[3],4
"Wza (Escherichia coli), P0A930",glycan array binding signal (z-score),[1],3.12
"BambL (Burhholderia ambifaria), Q0B4G1",glycan array binding signal (z-score),[4],-0.313
same,glycan array binding signal (z-score),[5],-0.314
